Experiment [1] is described as follows: High-throughput drug toxicity screening in the BPDCN cell line Cal-1 (AID 1224825; call rule not given here). The following applies: Cal-1 BPDCN cell viability, qHTS; at 45.8 µM (top of the series). Put shortly: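 Percent activity derived from CellTiter-Glo luminescence, scaling DMSO to 100% and 9.2 uM final bortezomib to 0%. BPDCN Cal-1 cells (500/well, RPMI plus 10% FBS) incubated with compounds 48 hours at 37C before reading.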
In general terms: qHTS replaces the single test concentration by a dilution series.

Experiment [2] in a line: qHTS assay for measurement of the activity of small molecule inhibitors on Zika virus induced Caspase-3 activity in human iPSC derived neural progenitor cells (hNPCs) (AID 1224857). Also: % of control where 0% means no effect; nearly all actives have a fitted effect of over 65% in size. Summed up: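 Human iPSC-derived neural progenitor cells pretreated 1 hr with compounds, then infected with Zika virus (2 FFU/cell) for 6 hours at 37 C. Caspase-3/7 measured by Caspase-Glo luminescence; % inhibition calculated from induction scaled to uninfected (0%) and infected (100%) wells.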

Experiment [3] in a line: qHTS assay for measurement of the activity of small molecule inhibitors on Zika virus induced Caspase-3 activity in human astrocytoma cells (AID 1224859).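 Also: plate controls were ZIKV-infected untreated cells for no effect and uninfected cells for full effect.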 Summed up:
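SNB-19 astrocytoma cells, 250/well, pretreated 1 h with compounds, then Zika virus at 2 FFU/cell for 6 h at 37 C; Caspase-Glo 3/7 luminescence after 30 min; percent inhibition normalised to uninfected and infected controls.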

Experiment [4] in a line: qHTS Screen of the MIPE 4.0 Collection Against Ewings Sarcoma (RDES) (AID 1259252). Also: nearly all actives have a fitted effect of over 35% in size. Also: potency is read from the fitted curve at half-maximal effect. Put shortly: (§1)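 Cells plated in serum-containing RPMI (5% FBS) and treated with compound dilutions for 48 h. Readout luminescent viability; normalization relied on vehicle (no inhibition) and media-only columns (full inhibition).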
Experiment [5] can be described thus: qHTS Screen of the MIPE 4.0 Collection Against Ewings Sarcoma (TC71) (AID 1259253). Also: nearly all actives have a fitted effect of over 40% in size. Also: potency is read from the fitted curve at half-maximal effect. Summed up: as §1
Experiment [6] can be described thus: qHTS Screen of the MIPE 4.0 Collection Against Ewings Sarcoma (EW8) (AID 1259255). Also: nearly all actives have a fitted effect of over 35% in size. Also: potency is read from the fitted curve at half-maximal effect.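 As to viability: 100% = DMSO-treated cells and 0% = medium-only wells without cells.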 Summed up:
as §1

Experiment [7] is described as follows: qHTS Screen of the MIPE 4.0 Collection Against Ewings Sarcoma (TC32) (AID 1259256). Also: nearly all actives have a fitted effect of over 45% in size. Also: potency is read from the fitted curve at half-maximal effect. Put shortly:
as §1

A short description of experiment [8]: NS1 protein of Zika virus - qHTS assay to identify small molecule inhibitors in human HEK 293 cells (AID 1347053). Also: nearly all actives have a fitted effect of over 55% in size. Also: potency is read from the fitted curve at half-maximal effect. Summed up:
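Read-out is a two-antibody TR-FRET for ZIKV NS1, normalized between uninfected cells and infected cells. Compound added 1 h before MR766 infection at MOI 0.5; human HEK 293 cells incubated 24 h, 37 C.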

Experiment [9] can be described thus: P-glycoprotein substrates identified in KB-3-1 adenocarcinoma cell line, qHTS therapeutic library screen (AID 1346986). Also: nearly all actives have a fitted effect of over 60% in size. Summed up:
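Dose-response cytotoxicity, KB-3-1 vs P-gp-high KB-8-5-11, no colchicine in assay medium. Read: CellTiter-Glo at 72 h.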

Experiment [10] is described as follows: P-glycoprotein substrates identified in KB-8-5-11 adenocarcinoma cell line, qHTS therapeutic library screen (AID 1346987). Also: nearly all actives have a fitted effect of over 65% in size. Also: potency is read from the fitted curve at half-maximal effect. Put shortly: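 Human cervical adenocarcinoma KB-8-5-11 cells, selected in colchicine to over-express P-gp and assayed without it, were exposed for 72 h to titrated compounds. An ATP-based luminescent viability signal gave AC50.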
Experiment [11] is described as follows: Identifying Small Molecule Inhibitors of Pancreatic Cancer Stem Cells (A2780, Spheroid) (AID 1259357).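 Also: spheroids pre-formed over 14 days in stem cell medium on hydrogel; compound exposure lasted 48 h before the ATP luminescence read; 100% = DMSO treated cells and 0% = wells without cells.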 The following applies: Potency: A2780 spheroid viability. Summed up:
(§2)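 Spheroids grown 14 days in stem cell media on hydrogel-coated nonadherent plates; 2D lines seeded directly. Compounds added after 4 h attachment, 48 h at 37C, 5% CO2; CellTiter-Glo luminescence normalized to DMSO (no inhibition) and no-cell wells (full inhibition).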

A short description of experiment [12]: Identifying Small Molecule Inhibitors of Pancreatic Cancer Stem Cells (SN12C, Adherent) (AID 1259358).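 Also: cell survival measured after 48 h of compound exposure.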 Summed up: (§3)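 Pre-formed 14-day tumor spheroids or adherent cells dosed and incubated 48 h, 37C, 5% CO2. Viability assessed by CellTiter-Glo.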
A short description of experiment [13]: Identifying Small Molecule Inhibitors of Pancreatic Cancer Stem Cells (SN12C, Spheroid) (AID 1259360).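 Also: 100% = DMSO-treated cells and 0% = wells without cells.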 The following applies: Potency: SN12C spheroid viability. Put shortly:
as §2

Experiment [14] in a line: Identifying Small Molecule Inhibitors of Pancreatic Cancer Stem Cells (A278, Adherent) (AID 1259361).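 Also: viability read after 48 h compound exposure; 100% = DMSO-treated cells and 0% = cell-free media-only wells; nearly all actives have a fitted effect of over 35% in size.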 Put shortly: as §3
Experiment [15] can be described thus: Identifying Small Molecule Inhibitors of Pancreatic Cancer Stem Cells (Panc1, Adherent) (AID 1259362).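 Also: compound exposure lasted 48 h before the viability read; plate controls were DMSO-treated cells for no effect and cell-free media wells for full effect.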 To be noted: Potency: viability. Put shortly:
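Viability is scored by CellTiter-Glo luminescence 48 h after dosing, expressed as percent activity against vehicle and no-cell references. Spheroid formats rely on cells cultured 14 days in stem cell media beforehand.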

Each structure is given as a SMILES string. Results filed as inconclusive are left out. The source made the active and inactive calls. Unless noted, calls follow the shape of the dose curve; as a rule, active = well fitted curve in the direction sought with a large enough effect; inconclusive = small, poorly fitted or top-dose-only effect, or another doubt; inactive = no such curve, though single readings can be large; an effect the other way counts as inactive or inconclusive.

Regarding `C[C@]12CC[C@H]3[C@@H](CCC4=CC(=O)CC[C@@]43C)[C@H]1CC[C@H]2O`, the viability (% of control) in experiment [1] was determined as 101%. Also, the Potency result in [2], in experiment [3], in experiment [4], in experiment [5], in [6] and in experiment [7] was “inactive” throughout. Besides, the Potency result in [8] was “inactive”.

As for `O=c1cccc2n1CC1CNC[C@H]2C1`, the viability (% of control) in [1] stood at 13.3%. Further, the Potency entry in experiment [2], in experiment [3], in [4], in experiment [5], in [9] and in [8] was “inactive” throughout.

Take `O=C(Nc1ccncc1)C(=O)c1cn(Cc2ccc(Cl)cc2)c2ccccc12`: the viability (% of control) in experiment [1] is 16.2%. Besides, the Potency result in experiment [2], in experiment [3] and in experiment [7] was “inactive” in each case. For the same compound, the Potency in experiment [4] was 93.5 nM (active); in experiment [5], 132 nM (active); in [6], 93.5 nM (active); in experiment [10] it was 33.2 nM (active); in [8], 9.3 nM (active).

For `COc1ccc(CC2NCCc3cc(OC)c(OC)cc32)cc1OC` (stereo not given), in experiment [1], the viability (% of control) is 102%. For the same compound, the Potency result in [2], in [3], in experiment [6], in [7], in experiment [10] and in experiment [8] was “inactive” each time. Besides, the Potency in experiment [4] was 23500 nM (active).

`COc1cc2cc(c1Cl)N(C)C(=O)C[C@H](OC(=O)C(C)C)[C@]1(C)O[C@H]1[C@H](C)[C@@H]1C[C@@](O)(NC(=O)O1)[C@H](OC)C=CC=C(C)C2`: the viability (% of control) in [1] is 4.31%. The Potency entry in experiment [2], in [3], in [4], in [6], in experiment [7] and in experiment [8] was “inactive” throughout.

On to `CC(C)(C)[C@]1(O)C[C@@H]2OC(=O)C[C@@]23C(=O)O[C@@H]2OC(=O)[C@H](O)C213` (stereo not given in full), for which, in experiment [1], the viability (% of control) was 124%. The Potency result in experiment [2], in experiment [3], in [4], in experiment [6], in experiment [7] and in [9] was “inactive” in each case. The Potency result in [8] was “inactive”.

Regarding `Clc1ccccc1C(c1ccccc1)(c1ccccc1)n1cccn1`, the viability (% of control) in [1] was determined as 108%. The Potency result in [2] and in [3] was “inactive” each time. The values for the Potency in experiment [4], in [6] and in [7] were 1050 nM (active), 1050 nM (active) and 935 nM (active), respectively.

On to `O=C(N[C@@H](COc1ccc2[nH]c(=O)[nH]c2c1)c1ccccc1)c1cccn(Cc2ccc(F)c(F)c2)c1=O`, for which, in experiment [1], the viability (% of control) came out at 36.8%. In addition, the Potency result in [2] and in experiment [3] was “inactive” throughout. The Potency in experiment [4] was 23500 nM (active); in experiment [7], 18700 nM (active).

In the case of `CC(=O)Nc1ccc(OC[C@](C)(O)C(=O)Nc2ccc([N+](=O)[O-])c(C(F)(F)F)c2)cc1`, the viability (% of control) in [1] is 106%. Also, the Potency entry in [2], in experiment [3], in experiment [4], in experiment [6], in [7] and in [11] was “inactive” throughout. Besides, the Potency entry in [12], in experiment [13], in [15] and in experiment [8] was “inactive” each time. Further, the IC50 (viability decrease) result in experiment [14] is “inactive”.

The record behind these values is PubChem BioAssay (NCATS).
